Source: PubChem BioAssay AID1508600 (Functional Genomics Laboratory (NCATS/FGL), 2020)
The campaign covered roughly 53,000 sequences. About 3,700 (7%) were called active. The entries come from a sample that favours actives as a whole. Unmarked numbers belong to inactive results.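 How the source made its calls: active means gene knockdowns whose robust z-score for IL-1 alpha signal is at least 2 or at most -2, so actives lie on both sides; inactive means the rest.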

assay: Components of the Cytosolic LPS Sensing Pathway: Gene Identification via Genome-wide siRNA Screen; settings: RAW264.7 macrophages, IL-1a HTRF, actives lie on both sides, screened at 100 nM (by protocol), cells primed 5 h with Pam3CSK4 first;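 further: robust z of the log signal after scaling to non-targeting control siRNA wells of the plate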
Outline: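 RAW264.7 mouse macrophages reverse-transfected with single siRNAs (100 nM final) for 48h, primed with Pam3CSK4 for 5 hours, then transfected with LipidA for 24 hour. Supernatant IL-1a read by HTRF; values normalized to negative-control median, log-transformed robust z-scores.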

Sequence	z-score
GGUAUCCACUGUGCCAACCTT against Ush2a	-0.343
GGGAUAGUGUUCCUUAUCUTT against Neu1	-2.6 (active)
GCCAUAUAUCUGCUAUCAUTT against Clvs2	2.34 (active)
GGUCGACAUUGAAGCUAUUTT against Ralyl	-0.517
GGAGCUUAGACAAAAAGCCTT against Spty2d1	-1.04
GGAGAAGCCAGGAGUUUACTT against Klk6	1.71
GCUGCACCAUGAAUGAGUCTT against Il4	0.819
GGUCUGUAUCCCACUUUUCTT against Dalrd3	-2.15 (active)
GGUGUUCGAGAAGCUGAAGTT against Haus7	-0.371
GGGUGAAUUUUGUUUUUGUTT against Kcnj14	3.05 (active)
GCCACCAAGUACUUUGGUUTT against Vmn1r76	1.34
GGACUAUAGAUCCUAAGUCTT against Kcnab2	-0.246
CGAGUUUAAAGUGAGAAGATT against Pou1f1	0.488
GGUCUCUCAUUACCACAUUTT against Olfr69	1.75
CCGUGUGACAUUUGAGUAUTT against Crhbp	1.42
GGACCUCAACAUCCAGAGATT against Sema6b	-0.217
GGACCCAGCAGUCAAGAUATT against 9930038B18Rik	0.0416
CCUAAAAAGAGGAAAAGGGTT against Psg29	-0.254
CGUGGAAGCUGUGUUAUCUTT against Il34	-0.112
GCGAUGCACUGUGUAAACUTT against Ccr6	0.772
GGUGUUAAUCCAGUUCAAUTT against Bbs12	2.26 (active)
CCUAUUCAUCAUAACUCAUTT against Tdo2	0.129

Sequence	z-score
GGAAGAGUGCGUUUACCUUTT against Rrp12	0.388
GGCCAACACUCAGAAAAGGTT against Zfp474	1.59
GGGUUAAAGCGGUUUACUUTT against Kcng3	2.72 (active)
GGUGCUGAUUACAGUAGAATT against Pcdhga10	2.01 (active)
GGACAAAGAGGAAUGGAUATT against Tank	-1.19
GGAUGAGUACACUGAAAGCTT against Nvl	0.544
GGACGUGAAUGUGUUUGACTT against Cyp26b1	0.795
GGAAAUCACUGGUUUUCAATT against Asah2	2.88 (active)
CCUUCCUGUCCAUGUACCUTT against Olfr412	0.879
GCUUUUGGUACAGGAUGCCTT against 5830411N06Rik	-2.68 (active)
GGCCAGGAAAAAAUCUGCATT against Neu1	-0.293
CCUCAAAAUGGCUAUGGACTT against 1520401A03Rik	0.587
GGGAAACAGAUGAAAGAGUTT against Relch	0.0344
CCGACAUUCGAGUUUUGCGTT against Rrp9	-0.532
GGAGCGAUCUGAAAAUUUGTT against Rasip1	-0.365
GGAAUACGUAUACUUCAGCTT against Dipk1c	0.495
CCAUCUCUCCAAAGGGCUGTT against Olfr32	0.056
CCAACAAAAGCCUAUUCGGTT against Hsh2d	-0.169
GGAGAUGGCUAUAUUCUGATT against Lipa	0.0668
GGGAAGUCAUUCACAUAUUTT against Rab39b	-1.58
GCAUAUUACACAGCACUAGTT against Itgbl1	-0.802
GCUGUUGCUGGCUAUUCUGTT against Eef2kmt	-2.3 (active)

Sequence	z-score
GGAUGAAUGCAGCUUCCAUTT against Myh14	2.35 (active)
GGAAGGCCGCAUACUGAUGTT against Scgn	-0.218
GGUCAUGAACCUCAUCAUCTT against Nckap1l	-0.552
GGACCUAAGCAUUUUACAUTT against Traf2	-0.143
GCAUCUCUCUAAUAGCCUUTT against Nop16	1.24
CGGAAGUAAAAAGAACUACTT against Olfr1321	3.01 (active)
GGAGAAAUUGCCUUUGAUCTT against Pdik1l	0.416
GGAAUGUUAACAAAGAGCATT against Sgcb	0.8
GCCAGCCUAAAAAAGAUACTT against Eef1g	0.254
CGUGUCUGAAGGACUACAATT against 1700052K11Rik	0.0454
GCUGCACCAUCAAUUCCCATT against Vpreb3	-1.63
CGCUGAAAGUGAACGUAGGTT against Kcnv2	-1.14
GGAACUAGAAGAAAUGUUATT against Mrps9	0.768
GGCCAUCAUAUCACCAUUUTT against Rcsd1	1.6
GCAACUUGUUAGUGGACUCTT against Olfr620	-1.08
GGAUCCAGAACUAAAAAUCTT against Pcdhga2	0.193
CCGUGCCAAACUUCUUACUTT against 2610528J11Rik	-0.1
GGUGAAGGUACGAGUAAGATT against Prkra	-0.809
GGAGAUGGAUAAUUACGAGTT against Ift27	0.344
CCGUUUUGUCUGAAUUCCCTT against 4930515G01Rik	-2.14 (active)
GGCAUCUAGGAGAACCUCATT against Insig2	-1.01
GGACAACCACUUUAAGCUUTT against Tars2	1.04

Sequence	z-score
GGACAAACAGGGAGAAAGATT against Mogat2	-0.091
GUCAUCUUGUUCCAUCUGATT against Olfr1269	-1.12
GCAGCUUGCUUGAUUCAAGTT against Iqcb1	0.424
GGUACUUUACACUGAACAATT against Serpinb13	2.91 (active)
GGAUUCCUGAUUUCUUCAUTT against Snip1	0.915
GCCCAGAUCAAUUUGAGCGTT against Grhl2	-0.674
GGGUCUCUAUGGAAUCAAUTT against Ldha	2.83 (active)
GGCAUUUUCGUAUAGUUACTT against B3gnt9	0.81
CCACUUUAAAGGCUCUUCUTT against H3c8	-2.17 (active)
GGAGUCGAAUCUUCUCUAATT against Taco1	-1.07
GGACUACGAAUACCCAUCGTT against Cck	-0.42
GCGGCAUGGACUUAGUAAATT against Fbxo5	3.11 (active)
GGUCCAGAUCAGUUGACAGTT against Srsf5	0.812
GCAUGGUAUUAGAUGAUGATT against Nexn	-1.69
GUUCAUGUCUAUCCUGUCUTT against Hba-x	-2.45 (active)
CGCAGACAGUUUGAGGCUGTT against Gpbp1	-2.34 (active)
GGAAAAUUCCAGAAACCAUTT against Mettl8	0.608
GCAAUAGCAGCAACUCUUATT against Dbpht1	-0.369
GCUUGUGCCGGAUAAAGGUTT against Gng3	-0.748
CGGAUUCAUCAGUUUGGUATT against Cdc7	0.274
GGAUCCCAUUAGAAAGAAATT against Cbx2	0.316
GGAUCUACGUAGCAUUUCATT against Mis12	0.237

Sequence	z-score
GGCCAUUAAUUACUACGAGTT against Ttc21a	0.368
GGUCUGAUUCACCAUAAUUTT against Sspn	0.313
GGCUCUGGAUGAAGAACUUTT against Gfpt2	4.13 (active)
CGAGACAGUUUCCAUAGCGTT against Spen	-0.271
CCAUAAUAGAGGCAAUUACTT against Wscd1	0.302
GCACCAUUAAGGUUGCCAATT against Nudt11	-1.16
GCGGCAGAUCUUCGAUUUCTT against Nkain1	0.168
GGAUUGGUUUAGUCAAUAATT against Psmc4	-2.03 (active)
GGUGUGCAUCAAGCGACUGTT against Cacng6	2.1 (active)
GCCUCUCAACAUGAAUUAATT against Gm9918	0.524
CCACCUUUCGUGCAUUAUCTT against Coro6	1.32
GGACAAUGAACUGAUUACCTT against Ap1s2	0.992
GCGGCUUUGUAUACAAGUUTT against Vwc2l	1.11
GGAUUUCAGCGAAGUGUACTT against Mapk11	-0.395
GGGUAAAAGUAGCUGCCCUTT against Trp53inp2	-0.401
GGUGCCAAUCAUUGUUAUGTT against Kcnv1	1.73
GGCAAGGACUCCAAGGACATT against Wdr45	-1.31
GCCUUGACAGAGGUAUUGATT against Ovgp1	-1.46
GGUAGGAUGAGUUGAAGAGTT against AF366264	0.0631
GGGAGUGCCUGGGUUUGUATT against Dusp28	3.19 (active)
